PubChem BioAssay AID588405 (Sanford-Burnham Center for Chemical Genomics, 2011)
The whole screen tested about 360,000 compounds, of which about 6,200 (1.7%) were called active. This is one part of a sample in which actives are shown more often than they occur.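 How the source made its calls: active means inhibition of at least 50% at 20 µM; inactive means the rest.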

Experiment: inhibition of PEG-3 promoter activity – cell-based, HeLa, luciferase luminescence, primary screen (AID 588405)
Settings: HeLa PEG-Prom luciferase reporter, overnight, at 20 µM, stronger effect = higher value

| Compound | inhibition |
| --- | --- |
| CCN(CC)C(=O)C1=C(C)N(Cc2ccc(F)cc2)C(=O)C(CC(=O)NC2CCCC2)C1 (configuration not stated) | 11% (inactive) |
| COc1ccc(NC(=O)C2Cc3c(-c4cccc(NC(C)=O)c4)ccnc3O2)cc1OC (configuration not stated) | 24% (inactive) |
| CCOC(=O)N(C)c1c(CC)nc2c(OCc3ccccc3C(=O)OC)cccn12 | 13.4% (inactive) |
| O=C1CCN(Cc2ccccc2)CCN1[C@H](CSc1ccccc1)c1ccccc1 | -23.1% (inactive) |
| CC(C)C[C@H](CO)Nc1nc(N(C)c2cccc(Cl)c2)c2ncn(C(C)C)c2n1 | 12.4% (inactive) |
| Cc1ccc2nc(-c3ccncc3)cc(C(=O)Nc3ccncc3)c2c1 | 70.2% (active) |
| O=C(c1cc(C2CCCCN2S(=O)(=O)c2ccccc2)on1)N1CCOCC1 (configuration not stated) | 1.6% (inactive) |
| CCOC(=O)[C@H]1Nc2ccc(Cl)cc2[C@@H]2[C@H]1C1CC(c3ccccc31)N2C(=O)OCc1ccccc1 (some centres not stated) | 26.4% (inactive) |
| CSc1ccc(CN2CCC2(C)C(=O)Nc2ccc(C)c(O)c2)cc1 (configuration not stated) | -4.73% (inactive) |
| CN1CCN(CCCCOc2ccccc2-c2ccccc2)CC1 | 7.99% (inactive) |
| COC(=O)[C@@H]1C[C@@]2(O)[C@H](O)[C@H](O)[C@H](O)C[C@H]2N1Cc1ccc(C(C)(C)C)cc1 | 2.16% (inactive) |
| Cc1ccc(Sc2ccc(NC(=O)c3ccc(F)cc3)cc2C#N)cc1 | -1.6% (inactive) |
| Cc1cccc(NC(=O)CSC(N)=O)c1C | 1.28% (inactive) |
| Cc1cc2oc(=O)cc(CN3CCN(S(=O)(=O)c4cccs4)CC3)c2cc1C(C)C | 51.9% (active) |
| O=C(Cc1ccc(-n2c(=O)[nH]c3ccccc3c2=O)cc1)N1CCN(c2cccc(Cl)c2)CC1 | 9.68% (inactive) |
| O=[N+]([O-])/C=C/c1ccc2c(ccn2Cc2ccccc2)c1 | 107% (active) |
| N#Cc1ccc(-c2ccc3nccn3c2)cc1 | -24.7% (inactive) |
| COc1ccc(C2CC(c3ccccc3)=NN2C(=O)CSc2nccc(=O)[nH]2)cc1 (configuration not stated) | -109% (inactive) |
| OCCN1CCN(C(=S)c2ccc(-c3ccccc3)cc2)CC1 | 51.7% (active) |
| Cc1cccc(N2CC(C(=O)Nc3ccccc3N3CCCC3)CC2=O)c1C (configuration not stated) | 20.1% (inactive) |
| Cc1nn(Cc2ccccc2Cl)c(C)c1NC(=O)Cn1nc([N+](=O)[O-])c(Cl)c1C | -1.84% (inactive) |
| CC1(C(=O)NS(=O)(=O)c2ccc3ccccc3c2)CCN1C(=O)C1(c2ccc(Cl)cc2)CCC1 (configuration not stated) | -9.9% (inactive) |

| Compound | inhibition |
| --- | --- |
| COc1cc(C(O)c2nc(-c3cccc(C(=O)O)c3)cs2)ccc1F (configuration not stated) | -37.1% (inactive) |
| Cc1cc(NC(=O)COC(=O)/C=C/c2ccc(C)o2)no1 | 6.71% (inactive) |
| COc1cc(/C=N/NC(=O)c2cc(-c3ccccc3C)nc3ccccc23)cc(OC)c1O | 10.1% (inactive) |
| CCCCC(=O)N/N=C(\C)CC(=O)Nc1cc(Cl)ccc1OC | 93.5% (active) |
| CCNC(=O)C1(C)CCCN(Cc2noc(-c3ccccc3OC)n2)C1 (configuration not stated) | 2.68% (inactive) |
| COc1ccc(Br)c(Cn2c(C)c(C(=O)NCc3cccs3)sc2=O)c1 | 7.67% (inactive) |
| O=C(Nc1cc(Br)ccc1F)c1nc[nH]c1C(=O)NCc1ccccc1 | 2.41% (inactive) |
| COc1ccc(-c2nc(N)ncc2-c2ccc(Cl)cc2)c(O)c1 | 53.7% (active) |
| Cc1ccc(C(O)c2ncc(-c3ccccc3F)[nH]2)cc1F (configuration not stated) | -67.5% (inactive) |
| O=C1N[C@@H](c2ccccc2)COC(=O)[C@H](Cc2ccc(F)cc2)C/C=C\C[C@@H]1CC(=O)N(CCO)Cc1ccccc1 | 24.9% (inactive) |
| COc1cccc(CNc2nc(NCc3cccs3)nc3ccsc23)c1 | 57.2% (active) |
| COC(=O)c1c(C)[nH]c(C(=O)/C=C/c2ccc(Cl)cc2)c1C | -126% (inactive) |
| COc1ccc(CN(C)C(=O)Cc2c[nH]c3ccccc23)c(OC)c1OC | 13.2% (inactive) |
| CCN1CCCC1CNC(=O)c1cc2c(=O)n(C)c3ccccc3c2n1C (configuration not stated) | -10.3% (inactive) |
| Cc1ccc(Cn2c(C)c(C(=O)NCc3ccccc3C(F)(F)F)sc2=O)cc1 | 18.5% (inactive) |
| Cc1cccc(C(=O)OC(C)CN2CCN(C)CC2)c1 (configuration not stated) | -101% (inactive) |
| CC(C)Cc1nnc(NC(=O)CCC(=O)Nc2ccc3cn[nH]c3c2)s1 | 19.8% (inactive) |
| COc1cccc(-c2sc3ccc(OC)cc3c2-c2ccc(OCCN3CCCCC3)cc2)c1 | 87.9% (active) |
| Cc1ccc(NC(=O)[C@H](Cc2ccccc2)NC(=O)CC[C@H]2O[C@@H](n3ccc(=O)[nH]c3=O)[C@H](O)[C@@H]2O)cc1C | 4.14% (inactive) |
| CC(C)(C(=O)N1CCC1(C)C(=O)NS(=O)(=O)c1ccc(Br)cc1)c1ccccc1 (configuration not stated) | 3.42% (inactive) |
| c1ccc(Cc2c(-c3ccco3)nc3c4ccccc4ccn23)cc1 | -310% (inactive) |
| CC(O)c1ccc(OCCN(C)c2ccccn2)cc1 (configuration not stated) | -135% (inactive) |

| Compound | inhibition |
| --- | --- |
| CCn1cc(C(=O)NCC2COc3ccccc3O2)c2cc(OC)c(OC)cc2c1=O (configuration not stated) | 8.43% (inactive) |
| OC[C@@H]1CN(Cc2ccc3c(c2)OCO3)C[C@H](n2cnc3c(NCc4ccco4)ncnc32)O1 | -2.19% (inactive) |
| CCCN(CCC)CCNC(=O)c1cc2c(C)nc3ccccc3c2o1 | 18.8% (inactive) |
| COC(=O)c1ccc2nc(-c3ccc(Cl)cc3)c(Cc3cccc(F)c3)n2c1 | -38.1% (inactive) |
| O=C(NCCCN1CCCCC1)c1ccc2c(c1)NC(=O)C(N1CCOCC1)S2 (configuration not stated) | -8.33% (inactive) |
| COc1cccc2c1C(=O)c1c(O)c3c(c(O)c1C2=O)CC(O)(C(C)=NNC(=O)c1ccc(Cl)c(Cl)c1)CC3OC1CC(N)C(O)C(C)O1 (configuration not stated) | 98.3% (active) |
| O=C(N/N=C\c1cccnc1)c1cc(-c2ccccc2)nc2c(Cl)cccc12 | 32.6% (inactive) |
| Cc1c(Cl)c([N+](=O)[O-])nn1Cc1ccc(C(=O)N/N=C\c2cc(Cl)ccc2O)o1 | 61.5% (active) |
| CCOC(=O)c1ccc(NC(=O)Cc2cccs2)cc1 | -222% (inactive) |
| COc1cccc2sc(N(CCCN(C)C)C(=O)CCS(=O)(=O)c3ccccc3)nc12 | 96.4% (active) |
| COc1cc(/C=C2/C(=O)ON=C2C)ccc1OCc1cccc(F)c1 | 45.1% (inactive) |
| OC[C@H]1O[C@@H](c2nc(-c3nc(-c4ccc(F)cc4)no3)cs2)[C@H](O)[C@@H](O)[C@H]1O | -42.8% (inactive) |
| Cc1coc(C)c1C(=O)CC1(O)C(=O)N(C)c2ccc(Cl)cc21 (configuration not stated) | 7.27% (inactive) |
| Nc1ncnc2c1ncn2[C@@H]1O[C@H](C(=O)N2CCCN(Cc3ccccc3F)CC2)[C@@H](O)[C@H]1O | 3.41% (inactive) |
| CCN1CCN(CCNC(=O)c2ccc(/C=C3/Sc4ccccc4N(Cc4cccc(C)c4)C3=O)cc2)CC1 | 103% (active) |
| CCOC(=O)C1(CCOc2ccccc2)CCN(Cc2ccc(C#CCCO)cc2)CC1 | 15.7% (inactive) |
| CN(C)C(=O)c1cccc(-c2cnc3c(NC=O)cc(-c4ccc(F)cc4)cn23)c1 | 35.5% (inactive) |
| CN1C[C@@H](CO)O[C@@H](n2cnc3c(N4CCN(CCO)CC4)ncnc32)C1 | 8.41% (inactive) |
| COc1cc(Cl)c(C)cc1NC(=O)CSc1nnc(-c2ccco2)n1CC(C)C | 12.4% (inactive) |
| O=C(NCc1ccccc1)C(c1ccco1)N(C(=O)c1csnn1)c1ccccc1F (configuration not stated) | 5.02% (inactive) |
| Cc1cc(-c2n[nH]c(=S)n2/N=C/C(Br)=C/c2ccccc2)n[nH]1 | 101% (active) |
| O=C(CN1C(=O)c2ccccc2S1(=O)=O)N1CCc2ccccc21 | 94.5% (active) |

| Compound | inhibition |
| --- | --- |
| CC(C)(O)C#Cc1ccc(CNC[C@H]2O[C@@H](n3cnc4c(=O)[nH]c(N)nc43)[C@H](O)[C@@H]2O)s1 | 14.8% (inactive) |
| CN(CCO)C(=O)c1nc[nH]c1C(=O)N(C)Cc1ccccc1 | -1.65% (inactive) |
| C=C(C)Cn1c(N2CCCC2)nc2c1c(=O)[nH]c(=O)n2C | -3.39% (inactive) |
| CC(=O)N(Cc1cc(=O)[nH]c2ccccc12)c1ccc(C)cc1C | 23.2% (inactive) |
| CCOc1ccc(-c2nc(N)ncc2-c2ccccc2OC)c(O)c1 | 1.53% (inactive) |
| O=C(O)c1cc([N+](=O)[O-])c(Nc2cccc3ccccc23)c([N+](=O)[O-])c1 | 5.86% (inactive) |
| CNc1cncc(-c2ccc(NS(C)(=O)=O)cc2)n1 | 21.2% (inactive) |
| O=C(Nc1ccc(F)cc1)C1CCN(C(=O)c2ccc([N+](=O)[O-])cc2)CC1 | 17.8% (inactive) |
| Cc1cc(C)c2nc3nc(C)cc(C)c3c(N)c2c1 | 59.9% (active) |
| Cc1cc(Br)ccc1NC(=O)c1sc2ncn(CC(=O)N3CCN(c4ccccn4)CC3)c(=O)c2c1C | 1.76% (inactive) |
| CC(C)(C)CC(=O)Nc1nnc(SCC(=O)NCc2cccs2)s1 | 9.91% (inactive) |
| NC(c1ccccc1)c1csc(NC(=O)Nc2cccc(C(F)(F)F)c2)n1 (configuration not stated) | 113% (active) |
| O=C(/C=C/Sc1ncn[nH]1)c1ccc(Cl)cc1 | 100% (active) |
| COc1ccc(C(=O)/C=C/c2ccc(-c3ccccc3)cc2)cc1CSCC(=O)O | 98.8% (active) |
| CCOC(=O)C1(Cc2ccccc2C)CCCN(C(=O)c2ccc(COC)o2)C1 (configuration not stated) | -235% (inactive) |
| CCCCc1ccc(S(=O)(=O)NC(=O)C2(C)CCN2C(=O)c2c(C)noc2C)cc1 (configuration not stated) | -14.9% (inactive) |
| CCC(=O)c1ccc(OCC(=O)Nc2ccc(N3CCCCC3)cc2)cc1 | -13.9% (inactive) |
| Cc1cc(N/C=C\C(=O)c2ccc(Cl)c(Cl)c2)no1 | -233% (inactive) |
| O=C(CSc1cccc2cccnc12)N/N=C/c1cccnc1 | 74.3% (active) |
| O=C(N/N=C/c1ccccn1)C12CC3CC(CC(C3)C1)C2 | -8.28% (inactive) |
| CN(C)C(CNC(=O)c1ccc(OCc2cn3ccccc3n2)cc1)c1ccco1 (configuration not stated) | -55.3% (inactive) |
